Assay outcomes: PubChem BioAssay, National Center for Advancing Translational Sciences (NCATS)
Pf growth 48h = P. falciparum growth inhibition at 48 hours (one generation); P. falciparum luciferase growth in erythrocytes, 48 h; Potency, µM (titrated, usually from 28.7 µM), for inactives: at the highest dose activity change, negative = inhibition, actives largely listed as inhibitors; 310,000 tested, 5.9% active; AID 504832; further: potency means the concentration at half of the fitted maximal effect; on the % scale 0 is the no-effect control and ±100 the full control effect
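In quantitative HTS format, infected erythrocytes bearing luciferase-reporter parasites were treated for a single generation at 37 C. Luminescence after adding detection reagent served as the growth measure.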
Cycloheximide cs = counter-screen for Shiga toxin inhibitors: cycloheximide protein synthesis inhibition | AID 2314 | 300,000 tested, 12% active | cell reporter, cycloheximide protein synthesis inhibition counterscreen | max response, %; in the data active means max response mostly above about 13%, no sharp cut-off; inactive means mostly below about 14%; further: read at 38.3 µM for the half of the compounds with a filed dose; 0% is about no effect
Pf growth 96h = inhibits malaria parasite growth, 96 h; AID 504834; 320,000 tested, 6.9% active; Potency, µM (titrated, usually from 28.7 µM), for the others: at the highest dose activity change, negative = inhibition, actives largely listed as inhibitors; P. falciparum luciferase reporter growth, 96 h; further: potency means the concentration at half of the fitted maximal effect; on the % scale 0 is the no-effect control and ±100 the full control effect
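Two parasite generations (96 h, 37 C, 5% CO2) of compound exposure in infected erythrocytes (0.05% parasitemia, 2% hematocrit). Luciferase-reporter P. falciparum; decreased luminescence indicates inhibited growth, aimed at apicoplast-acting delayed death.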
Shiga toxin inh = blocks Shiga toxin action in Vero cells. 290,000 tested, 9.2% active. inhibition, % at 38.7 µM. Vero cells, Shiga toxin protein synthesis inhibition reporter. AID 2315; in the data active means inhibition mostly above about 28%, no sharp cut-off; inactive means mostly below about 43%; further: 0% is about no effect
Starred values were filed as active, the others as inactive; u = inconclusive; x = no result shown; [ ] = remark or other dose. An excerpt weighted towards active compounds, which were near 21% of everything screened. Unless noted, the call rests on the fitted dose curve; in most records, active means well fitted inhibition curve with a large enough effect; inconclusive means small, poorly fitted or top-dose-only effect, or another doubt; inactive means no such curve, though single readings can be large or run the other way.

SMILES	Pf growth 48h	Cycloheximide cs	Pf growth 96h	Shiga toxin inh
COc1ccc2c(c1)OC[C@H]1[C@H]2N2C(=O)CN(C)C(=O)[C@@]2(C)[C@H]1c1ccccc1	25.0%	x	u	x
CCCOC1CCCN(C(=O)c2cc(COc3ccc(-n4cncn4)cc3)on2)C1 (stereo unspecified)	u	37.6*	-16.9%	62.6*
COC(=O)C1=C(C)N(C2CCCCC2)C(=O)C1	0.6%	-2.0	1.85µM*	-13.5
O=C1NC(=O)C2(COC(c3cccc([N+](=O)[O-])c3)OC2)S1 (stereo unspecified)	-13.5%	-3.3	22.2%	-2.9
COc1ccc(C(=O)/C=C/Nc2ccc(C)cn2)cc1OC	281.5%	38.0*	24.3%	75.4*
O=[N+]([O-])c1ccc(N2CCN(S(=O)(=O)c3ccccc3)CC2)cc1NCc1ccco1	-19.8%	3.7	13.1µM*	10.1
COc1ccc(OC)c(-c2csc(N(C)C(=O)c3ccco3)n2)c1	17.1%	1.2	u	x
O=C1CCc2cc(S(=O)(=O)NCCC(=O)N3CCN(c4cccc(Cl)c4)CC3)ccc2N1	u	-0.3	10.4µM*	1.6
CC(=O)c1ccc2noc(-c3ccc(C)cc3)c2c1	400.4%	14.0	u	26.5
Cc1ccc(C)c(NC(=O)CN(C)C(=O)COc2ncnc3sccc23)c1	1.5%	-5.3	3.0%	-2.1
COc1ccc(-c2nc3ccc(C)cn3c2NCc2ccc3c(c2)OCO3)cc1	45.6%	55.3*	5.2%	125.0*
Cc1ccc(C(=O)N/N=C2/NC(=O)CC(C(=O)Nc3ccccc3)S2)cc1 (stereo unspecified)	0.0%	-3.0	u	-9.3
COc1ccc(OC)c(S(=O)(=O)Nc2ccc(Oc3ccccc3)cc2)c1	-2.9%	-1.4	0.0%	-14.9
CCn1c2ccccc2c2cc(NC(=O)CN(C)CC(=O)Nc3ccc(N4CCOCC4)cc3)ccc21	-16.8%[1.15 µM]	-4.5	14.7µM*	0.6
COc1ccc2[nH]c3c(=O)n(Cc4ccc(C(=O)N5CCCC5)cc4)c(=S)[nH]c3c2c1	6.4%	10.9	90.1%	15.5
Nc1ccc(Oc2ccc3nc(-c4ccccc4)c(-c4ccccc4)nc3c2)cc1	u	1.2	u	-6.8
C/C(=N\Nc1nc2ccccc2[nH]1)c1ccc(N2CCOCC2)cc1	4.15µM*	40.0*	1.65µM*	60.6*
COc1ccc(OCC(=O)Nc2nccs2)cc1	110.1%	12.3	30.4%	6.4
CC(C)(C)OC(=O)N/N=C\C=C\c1ccc2c(c1)OCO2	140.6%	28.6*	3.7µM*	33.8*
CN(C)Cc1c(-c2ccc(Cl)cc2)nc2ccccn12	35.7%	45.2*	7.9%	126.2*
COc1ccc(S(=O)(=O)Nc2cccc(-c3ccc(N4CCCCCC4)nn3)c2)cc1OC	u	35.5*	-0.1%	40.5*
COc1ccc(C)cc1NC(=O)CN1CCN(c2ccccc2F)CC1	13.1µM*	1.4	0.0%	-16.9
CCOc1ccc(N(C(=O)c2ccc(S(=O)(=O)N3CCCC3)cc2)C2C=CS(=O)(=O)C2)cc1 (stereo unspecified)	u	-3.0	u	-3.2
COc1ccccc1NC(=O)C1CCN(C(=O)C2CC(=O)N(c3ccc(C)cc3)C2)CC1 (stereo unspecified)	2.7%	-6.2	-12.5%	-5.5
O=C(O)c1ccc(-c2nc(-c3ccc(Cl)c(Cl)c3)cs2)cc1	40.3%	36.6*	0.0%	140.6*
SMILES	Pf growth 48h	Cycloheximide cs	Pf growth 96h	Shiga toxin inh
Cc1ccc(N=C2C(=O)Nc3ccccc32)cc1	22.8%	-2.1	1.5%	-2.7
COc1ccc(-c2csc3ncnc(N4CCN(S(=O)(=O)c5ccc(C(C)=O)cc5)CC4)c23)cc1	1.65µM*	x	2.33µM*	x
COc1cccc(CC2(CO)CCN(Cc3cccn3-c3cccnc3)CC2)c1	-10.2%	-2.4	u	-39.5
COc1ccc(NC(=O)c2ccc3ncsc3c2)cc1	1.6%[0.00184 µM]	57.8*	281.7%	114.4*
Cc1ccccc1-c1nnc(SCC(=O)c2c(N)n(C3CC3)c(=O)[nH]c2=O)o1	-17.6%	x	-26.3%	x
CCCCCCOC(=O)Sc1nc2ccccc2o1	x	28.7*	77.9%	43.1*
Cc1ccc(C(C)C)c(OCc2nc(-c3nonc3N)no2)c1	x	28.1*	4.65µM*	100.9*
CCOc1ccc(N2CC(=O)N(c3ccc(OCC)cc3)CC2=O)cc1	30.5%	-2.1	0.0%	-19.2
Cc1c(C)c2ccc(O[C@@H]3O[C@H](CO)[C@H](O)[C@H](O)[C@H]3O)c(C)c2oc1=O	16.8%	6.0	14.7%	5.6
CCOC(=O)C1=C(C)NC2=C(C(=O)C(C(=O)OCC)C(c3cccc(OC)c3)C2)C1c1ccccn1 (stereo unspecified)	8.28µM*	-2.7	5.86µM*	-12.5
Nc1ccc(S(=O)(=O)NC2(C(F)(F)F)NC(=O)N(c3ccccc3F)C2=O)cc1 (stereo unspecified)	36.4%	13.0	-19.9%	35.7
Cc1ccc(-n2ncc(C#N)c2N)cc1	2.6%	-1.9	35.2%	8.7
O=C(COC(=O)C1CC2CCCC(C1)C2=O)NC1CCCCC1 (stereo unspecified)	2.7%	x	-20.9%	x
Cc1ccc(-c2noc(CCC(=O)NCCCN3CCN(c4cccc(Cl)c4)CC3)n2)cc1	9.28µM*	-3.6	40.7%	-11.0
O=c1[nH]c(-c2ccco2)nc2sc3c(c12)CCCC3	320.9%	50.7*	357.5%	91.0*
CCCn1c(N)c(C(=O)COC(=O)CCNS(=O)(=O)c2ccccc2F)c(=O)[nH]c1=O	0.5%	x	10.4%	x
O=C(Nc1ccc(Br)cc1)c1cc(Br)cc(Br)c1O	u	41.8*	-11.9%	93.0*
CCN(C(=O)CSc1nc2ccccc2c(=O)n1CCOC)C1CCS(=O)(=O)C1 (stereo unspecified)	-22.6%	-2.7	2.6%[5.75 µM]	-14.3
O=C(COc1ccccc1)c1cn(Cc2ccccc2)c2ccccc12	u	17.6*	-2.5%	35.5
COC(=O)c1ccc(NC(=O)CNCc2ccncc2)cc1	20.5%	0.6	35.5%	-15.1
O=C(Nc1ccc(CN2CCCCC2)cc1)c1cccc(Br)c1	u	21.4*	u	41.9*
CCC(=O)/C=C1\Sc2ccc(OC)cc2N1CCO	-7.2%	-2.5	13.3%	-2.8
CN(CC(=O)Nc1ccccc1Br)C(=O)CNC(=O)c1ccc(Oc2ccccc2)cc1	u	60.1*	-11.3%	55.2*
O=C(CN(Cc1ccco1)C(=O)c1cc(=O)[nH]c2ccccc12)Nc1ccccc1Br	u	-1.4	9.28µM*	15.6
S=C(NCCc1cccc(Cl)c1)NCc1ccccc1	3.8%	25.4*	u	32.8
CCOC(=O)/C(C#N)=C\c1ccc(OC)c(OC)c1	2.3%	-4.1	10.5%	-4.1
COc1cc(NC(=O)c2ccc(C)cc2)c(OC)cc1NC(=O)CN1CCCCC1	u	-2.2	u	9.9
O=C(CN1CCN(c2ccccc2O)CC1)Nc1ccc2c(c1)OCCCO2	13.1µM*	x	15.4%	x
Cc1cccc(NC(=O)c2cc(S(=O)(=O)NCc3ccco3)ccc2F)c1C	-14.1%	47.1*	1.7%	63.1*
